# In PubChem BioAssay (NCATS):
# Results filed as inconclusive are left out. Activity calls are given as the source filed them. Calls follow the shape of the full dose curve.
# Target: Vitamin D3 receptor (Homo sapiens) (UniProt P11473)
# Assay: qHTS assay for small molecule agonists of vitamin D receptor signaling (AID 588543)
# Conditions: HEK293T VDR-UAS-bla, beta-lactamase ratio, 16 h; series mostly up to 76.8 µM
# Text: NIH Chemical Genomics Center [NCGC]
# U.S. Environmental Protection Agency [EPA]
# National Institutes of Environmental Health Sciences [NIEHS]
# National Toxicology Program [NTP]
# The Vitamin D receptor (VDR) is a member of nuclear hormone receptor superfamily and it plays a critical role in calcium homeostasis and bone metabolism. It plays a role in inducing cell differentiation, inhibiting cell growth and in thrombogenicity. So, VDR that mediates these effects represents a pharmacological target in prevention and treatment of hyperproliferative malignancies, such as cancer and psoriasis, cardiovascular, immunological, inflammatory and renal diseases etc.
# NCGC Assay Protocol Summary
# Using a beta-lactamase reporter-gene under control of Vitamin D receptor (VDR) response element, a cell-based assay [GeneBLAzer (VDR -UAS-bla assay developed by Invitrogen] was used to measure VDR ligands signaling. GeneBLAzer VDR -UAS-bla HEK293T cells were used with assay medium containing 2% charcoal-stripped FBS. The assay was performed in clear bottom black Greiner 1536-well plates. 1-alpha,25-Dihydroxy vitaminD3 was used as a positive control in the screen. Library compounds were measured for their ability to stimulate the reporter gene activity. Compounds were screened in a titration series in 1536-well format. The fluorescence intensity (405 nm excitation, 460/530 nm emission) was measured using an EnVision plate reader. Data was normalized relative to 1-alpha,25-Dihydroxy vitaminD3 control (50 nM, 100%) and DMSO only wells (basal, 0%). Concentration-response titration points for each compound were fitted to the Hill equation yielding concentrations of half-maximal stimulation (EC50) and maximal response (efficacy) values.
# qHTS protocol for VDR beta-lactamase assay in agonist mode
# [Step] [Parameter] [Value] [Description]
# 1. Reagent; 6 uL; 2000 cells/well
# 2. Incubation; 37 C for 5 hrs
# 4. Controls (1-alpha,25-Dihydroxy vitaminD3); 23 nL,
# - Final concentrations of 50 nM and 15 nM in two columns
# 5. Incubation; 37 C for 16 hrs
# 6. Detection reagent; 1 uL of CCF4-dye
# 7. Incubation; RT for 2 hrs
# 8. Detection; Fluorescence; Envision plate reader
# Vitamin D3 receptor (Homo sapiens), sequence (P11473 whole entry, looked up): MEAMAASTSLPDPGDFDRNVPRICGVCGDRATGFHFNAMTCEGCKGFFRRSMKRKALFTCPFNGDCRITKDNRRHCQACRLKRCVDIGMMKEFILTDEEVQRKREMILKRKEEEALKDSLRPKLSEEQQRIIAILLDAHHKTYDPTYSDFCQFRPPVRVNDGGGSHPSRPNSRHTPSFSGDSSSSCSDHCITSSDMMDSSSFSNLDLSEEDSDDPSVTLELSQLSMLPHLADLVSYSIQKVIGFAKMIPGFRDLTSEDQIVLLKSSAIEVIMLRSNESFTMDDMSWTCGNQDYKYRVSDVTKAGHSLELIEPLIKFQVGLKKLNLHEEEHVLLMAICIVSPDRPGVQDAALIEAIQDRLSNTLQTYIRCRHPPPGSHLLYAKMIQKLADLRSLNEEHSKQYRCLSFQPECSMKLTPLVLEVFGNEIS
row,Structure (SMILES),outcome
1,CCCCCCCC(=O)OCC(COC(=O)CCCCCCC)OC(=O)CCCCCCC,inactive
2,CC(=O)OCC(COC(C)=O)OC(C)=O,inactive
3,COc1ccc(O)cc1,inactive
4,CC[N+](CC)(CC(=O)Nc1c(C)cccc1C)Cc1ccccc1,inactive
5,Cc1c(N(C)C)c(=O)n(-c2ccccc2)n1C,inactive
6,CC(=O)Nc1ccccc1,inactive
7,OC[C@@H](O)[C@@H](O)[C@H](O)[C@H](O)CO,inactive
8,O=C(O)CCCCC1CCSS1 (centres undefined),inactive
9,Cc1ccc(C(C)C)c(O)c1,inactive
10,CCCCCC(N)=O,inactive
11,CCCCCCCCCCCCCCCCCCO,inactive
12,CC(=O)NS(=O)(=O)c1ccc(N)cc1,inactive
13,CCCCOC(=O)c1ccc(N)cc1,inactive
14,C=CCNC(N)=S,inactive
15,O=C1c2cccc(O)c2C(=O)c2c(O)cccc21,inactive
16,O=C(c1ccccc1)C(O)c1ccccc1 (centres undefined),inactive
17,Cc1cc(=O)[nH]c(=S)[nH]1,inactive
18,CCN(CC)C(=O)c1cccc(C)c1,inactive
19,COC(=O)c1ccc(O)cc1,inactive
